# Measurements: the supplement of paper PMC10338343
# ± gives the standard deviation. Whole data set: some 5,500 sequences, median “pre-steady-state target cleavage rate” near 0.1, cut for the highest 2% near 0.64. The sample as a whole holds a higher share of the highest values than the screen did.
# System: MIWI (PIWIL1) piRISC loaded with piRNA #2 (30 nt)
# Test: pre-steady-state target cleavage rate (min^-1); MIWI and MILI are mouse PIWI proteins and EfPiwi is from a freshwater sponge; tags in brackets are library labels; higher = faster piRNA-guided slicing of the target
# Settings: guide: piRNA #2 5'p-UUAGGUAACCCAGUAGAUCCAGAGGAAUUC; auxiliary factor: 500 nM mouse GTSF1
# Description: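 Cleave-'n-Seq: a library of target RNAs (target site embedded in constant flanks, ACAGCATTCCGCGTTAGTGATATCCG... 5' flank; DNA-blocked outside the site) at 0.1 nM was incubated with 1 nM active mouse MILI or MIWI piRISC (synthetic 5'-monophosphorylated piRNA guide) with or without 500 nM mouse GTSF1 at 33 °C for 1 min to 16 h. Uncleaved targets were sequenced and normalised to non-target controls, and the pooled three trials were fitted to a burst-and-steady-state model to give the pre-steady-state cleavage rate (min^-1; k3 is constrained to at most 1e-4). Sequence is the target site only; target names encode pairing extent (gX:gY) and contiguous / 1-mismatch / 2-mismatch / bulge geometry. Fits with R² ≤ 0 are excluded.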
row,Sequence,pre-steady-state target cleavage rate
1,CAAUACCUCUGGAUCUACUGGGUUACCUAA,0.395 ± 0.06
2,GAAUUCCUCUGGAACUACUGGGUUUCCUAA,0.646 ± 0.21
3,CAAUUCCUCAGGAUCUACUGGGUUACCUAA,0.695 ± 0.062
4,CUUAUACCUCUGGAUCUACUGGGUUACCUAA,0.389 ± 0.061
5,CAAUUCCUCUCCUUCUACUGGGUUACCUAA,0.613 ± 0.058
6,CUAUUCCUCUGGGAUCUACUGGGUUACCUAA,0.514 ± 0.042
7,CUUAUCCUCUGGAUCUACUGGGUUACGUAA,0.684 ± 0.049
8,CAAUUCCUCUGGAUCUGCUGGGUUACCUAA,0.641 ± 0.08
9,CAAUUCCUCUGCAUCUACUGGGUUACCUAA,0.57 ± 0.049
10,GAUUUCCUCUGGAUCUACUGGGUUACCUAA,0.183 ± 0.042
11,CAAUUCCUCUCCAUCUACUGGGUUACCUAA,0.829 ± 0.057
12,CUUAACCACUGGAUCUACUCGGUUACCUAA,0.0483 ± 0.01
13,CAAUUCCUCCGGAUCUACUGGGUUACCUAA,0.677 ± 0.096
14,CUUUUCCUCAGGAUCUACUGCGUUACCUAA,0.524 ± 0.062
15,GAAUUCCUCUGGAUCUACUGAGGUUACCUAA,0.00556 ± 0.0037
16,GAAUUCCUCUGGAACUAGUGGGUUACCUAA,0.221 ± 0.027
17,CUAUUCCACUGGAUCUACUGGGUUAGCUAA,0.16 ± 0.04
18,CUUUUCCUCUGGAUCUACUGGGUAACCAAA,0.13 ± 0.034
19,CGAUUCCUCUGGAUCUACUGGGUUACCUAA,0.329 ± 0.048
20,CUUAAGCUCAGGAUCUACAGGGUUACCUAA,0.081 ± 0.014
21,CUUAAGGAGUGGAUCUACUGGGUUACCAUA,0.0428 ± 0.015
22,CUUAACCUGUGGAACUACUGGGUUACCUAA,0.177 ± 0.048
23,GAAUUCCUCUGGAUCUACUGUGUUACCUAA,0.673 ± 0.06
24,CAAUUCCUCUCGGAUCUACUGGGUUACCUAA,0.506 ± 0.065
25,CUAUUCCUCUGAUCUACUGGGUUACCUAA,0.395 ± 0.048

row,Sequence,pre-steady-state target cleavage rate
1,CUAUUCCUCUGGAUCUACUGGGUUACGUAA,0.63 ± 0.047
2,CUUAAGGAGACCUUCUACUGGGUUACGUAA,0.00451 ± 0.0027
3,CUUAACCUCUGGAUCUACUGUGUUACCUAA,0.597 ± 0.045
4,CAAUUCCUCUGGAUACUACUGGGUUACCUAA,0.519 ± 0.068
5,CAAUUCCUCUAGAUCUACUGGGUUACCUAA,0.807 ± 0.047
6,CUUUACCUCUGGAUCUACUGGGUUUCCUAA,0.167 ± 0.029
7,CUUAAGGAGACCUUCCUACUGGGUUACCUAA,0.00294 ± 0.0029
8,CUUAUCCUCUGGAUCUAGUGGGAUACCUAA,0.0912 ± 0.02
9,CUUAUCCUCUGGAUCUACUGUGUUACCUAA,0.722 ± 0.074
10,CUUAUGCUCUGGAUCUACUGGGUUACGUAA,0.534 ± 0.042
11,CUUAUCCUCUGCAUCUACUGCGUUACCUAA,0.377 ± 0.032
12,CUUAACCUCUGGAUCUACUGGAGUUACCUAA,0.00317 ± 0.0031
13,CUAUUCCACUCGAUCUACUGGGUUACCUAA,0.703 ± 0.037
14,CAUUUCCUCAGGAUCUACUGGGUUACCUAA,0.701 ± 0.054
15,GAAUUCCUCUGGCUCUACUGGGUUACCUAA,0.586 ± 0.038
16,GAAUUCCUGUGGAUCUACUGGGUUACGUAA,0.637 ± 0.063
17,CUUAAGGACAGCAUCUACUGGGUUACCUAA,0.00648 ± 0.0035
18,CUAUUCCUCUGGAUCUACUGGUGUUACCUAA,0.00505 ± 0.0032
19,CUUUUCCUCUCGAUCUACUGGGUUACGUAA,0.746 ± 0.034
20,CUUAUCGUCUGGAUCUACUGGGUUACCUUA,0.295 ± 0.066
21,GAAUACCUCUGGUUCUACUGGGUUACCUAA,0.59 ± 0.052
22,CAAUUCCUCUGGAACUACUGGGUUACCAAA,0.289 ± 0.055
23,GAAUUCCUCUGGAUCUACUGGUGUUACCUAA,0.0068 ± 0.0031
24,CUUUUCCUCUGGAUCUACGGGUUACCUAA,0.0476 ± 0.0059
25,CAAUUCCACUGGUUCUACUGGGUUACCUAA,0.593 ± 0.041

row,Sequence,pre-steady-state target cleavage rate
1,CAUUUCCUCUGGAUCUACUGGGUUACCUAA,0.541 ± 0.059
2,CAAUUGCUCUGGAUCUACUGGGUUACCUUA,0.212 ± 0.048
3,CUUAAGGACUGGAUCUACUGGGUUACCGUAA,0.0402 ± 0.032
4,CUAAACCUCUGGAUCUACUGGGUUACCUAA,0.266 ± 0.04
5,CAAUUCCACUCGAUCUACUGGGUUACCUAA,0.798 ± 0.047
6,GAAAUCCUCAGGAUCUACUGGGUUACCUAA,0.446 ± 0.051
7,CUUAACCUCUGGAUCUUCAGGGUUACCUAA,0.112 ± 0.014
8,CUUAAGGAGAGGAUCUACUGGGUUAACCUAA,0.00722 ± 0.0036
9,GAAUUCCUCUGGAUGUACAGGGUUACCUAA,0.413 ± 0.029
10,CUAUUCCUCACCAUCUACUGGGUUACCUAA,0.384 ± 0.049
11,GAAUUCCUCUGGAUCUACUGGGUUACCUGAA,0.735 ± 0.26
12,CUAUUCCUCUGGAUAUACUGGGUUACCUAA,0.772 ± 0.057
13,CAAUUCGACUGGAUCUACUGGGUUACCUAA,0.357 ± 0.05
14,CAAUUCCUCAGGAUCUACUGGGUUACCUUA,0.604 ± 0.075
15,CUAUUCCUCUCGAUCUACUGCGUUACCUAA,0.948 ± 0.092
16,GAAUUCCUCUGGUCUACUGGGUUACCUAA,0.301 ± 0.059
17,CAAUUCCUCUGGAUCUACUGGGUUACCAAA,0.509 ± 0.068
18,CUUAAGGUCUGGAUCAACUGGGUUACGUAA,0.293 ± 0.039
19,CUUAUCCUCUGGAUCUACUGGGUUACGUUA,0.469 ± 0.07
20,CAAUUCCUCUGGAUCUACUGGGUUAGCCUAA,0.651 ± 0.079
21,CUUAACCUCUGGAUCUAGUCGGUUACCUAA,0.0063 ± 0.0049
22,CUUAAGCUCUGGAUCUACUGGGUUACCUCAA,0.0988 ± 0.015
23,CUUAUCCUCUGGAUAUACUGGGUUACCUAA,0.688 ± 0.052
24,CUUAAGGUCUGGAUCUACUGGGUUACCAUA,0.203 ± 0.029
